Experimental findings from PubChem BioAssay (NCATS) are described below.

The target of assay [1] is Aldehyde dehydrogenase, mitochondrial (Homo sapiens) (UniProt P05091). Briefly: qHTS for Inhibitors of the Aldehyde Dehydrogenase Family (ALDH2) Primary screen (AID 2061308). Also: nearly all actives have a fitted effect of over 55% in size. Also: potency is read from the fitted curve at half-maximal effect. On the technique in general: Quantitative high-throughput screening tests each substance at several concentrations.
The target in assay [2] is Retinaldehyde dehydrogenase 3 (Homo sapiens) (UniProt P47895). Briefly: qHTS for Inhibitors of the Aldehyde Dehydrogenase Family (ALDH1A3) Primary screen (AID 2061315).

Inconclusive results are not listed. A call without a number means that no potency is given here. Activity calls are given as the source filed them. Calls follow the shape of the dose curve; as a rule, active = well fitted curve in the direction sought with a large enough effect; inconclusive = small, poorly fitted or top-dose-only effect, or another doubt; inactive = no such curve, though single readings can be large; an effect the other way counts as inactive or inconclusive.

As for `O=C(Nc1cccc(-c2nn3c(=O)cc(N4CCNCC4)nc3s2)c1)c1ccon1`, the Potency entry in assay [1] and in assay [2] was “inactive” in each case.
As to `O=C(O)c1ccc(-c2ccc3ncnc(NCCc4cnc[nH]4)c3c2)o1`, the Potency result in assay [1] and in assay [2] was “inactive” in each case.
With `O=C1CCc2cc(Cl)c(S(=O)(=O)Nc3ccc(Cl)c(Cl)c3)cc2N1`, the Potency result in assay [1] and in assay [2] was “inactive” each time.
For the compound `O=[S+]([O-])(Nc1ccc(-c2nc3ccccc3[nH]2)cc1)c1ccc2c(c1)CCO2`, the Potency result in assay [1] and in assay [2] was “inactive” in each case.
`COc1ccc(C2=Nn3c(nnc3-c3ccc(OC)c(OC)c3)SC2)cc1OC`: the Potency entry in assay [1] and in assay [2] was “inactive” each time.
In the case of `Cc1csc(CNc2ncnc3ccc(-c4ccco4)cc23)c1`, the Potency entry in assay [1] and in assay [2] was “inactive” each time.
Consider `CN(C)C(=O)c1cccc(-c2csc(N3CCC(C(N)=O)CC3)n2)c1`, for which the Potency result in assay [1] and in assay [2] was “inactive” throughout.
For the compound `FC(F)(F)c1ccccc1-c1nc(NCC23CC4CC(CC(C4)C2)C3)c2ccccc2n1`, the Potency entry in assay [1] and in assay [2] was “inactive” throughout.
For the compound `O=S(=O)(Nc1ccc2ccccc2c1)c1ccc(NCc2cccc(Cl)c2O)cc1`, the Potency result in assay [1] and in assay [2] was “inactive” throughout.
Turning to `Cc1cnc(-c2ccccc2C(C)C)nc1NCc1ccc(-c2ccc(F)nc2)cc1`, the Potency entry in assay [1] and in assay [2] was “inactive” throughout.
For the compound `O=C(/C=C/c1ccc(OC(F)(F)F)cc1)Nc1cccc([S+](=O)([O-])Nc2ccccc2F)c1`, the Potency entry in assay [1] and in assay [2] was “inactive” in each case.
`O=C1c2ccccc2C(=O)N1c1cnc2ccccc2c1`: the Potency result in assay [1] and in assay [2] was “inactive” in each case.
For `CC(=O)O[C@H]1C(=O)[C@@]2(C)[C@H]([C@H](OC(=O)c3ccccc3)[C@]3(O)C[C@H](OC(=O)[C@H](O)[C@@H](NC(=O)c4ccccc4)c4ccccc4)C(C)=C1C3(C)C)[C@]1(OC(C)=O)CO[C@@H]1C[C@@H]2O`, the Potency entry in assay [1] and in assay [2] was “inactive” in each case.
With `Cc1cc(NC(=O)Nc2nnc(C3CCCCC3)s2)ccc1Br`, the Potency result in assay [1] and in assay [2] was “inactive” each time.
With `COc1cccc(CNc2ccc([S+](=O)([O-])Nc3ccccc3)cc2)c1Cl`, the Potency entry in assay [1] and in assay [2] was “inactive” in each case.
For the compound `COc1ccc(C2=Nn3c(nnc3-c3ccccc3F)SC2)cc1OC`, the Potency entry in assay [1] and in assay [2] was “inactive” each time.
Consider `O=C(NCc1ccccc1)Nc1ncnc2c1C(c1ccccc1)c1c(ccc3ccccc13)O2` (stereo not given), for which the Potency entry in assay [1] and in assay [2] was “inactive” throughout.
On to `O=S(=O)(Nc1nccs1)c1ccc(NCc2ccccc2)cc1`, for which the Potency result in assay [1] and in assay [2] was “inactive” each time.
Consider `Cc1cc(C)nc(NC(=S)N2CCN(c3ccc(C(F)(F)F)cn3)CC2)c1`, for which the Potency entry in assay [1] and in assay [2] was “inactive” each time.
As for `O=C(COc1ccc(F)cc1)NCCc1nc2ccccc2[nH]1`, the Potency result in assay [1] and in assay [2] was “inactive” in each case.
On to `O=C(O)Cc1cc(F)c(S(=O)(=O)N2CCN(S(=O)(=O)c3ccc4c(c3)OCCO4)CC2)cc1F`, for which the Potency entry in assay [1] and in assay [2] was “inactive” throughout.
`CC(=O)O[C@@](C)(C(=O)/C=C/C(C)(C)O)[C@H]1[C@H](O)C[C@@]2(C)[C@@H]3CC=C4[C@@H](C=C(O)C(=O)C4(C)C)[C@]3(C)C(=O)C[C@]12C`: the Potency result in assay [1] and in assay [2] was “inactive” each time.
`Cc1c[nH]c2nccc(Oc3c(F)cc(Nc4cc(Cl)nc(N)n4)cc3F)c12`: the Potency entry in assay [1] and in assay [2] was “inactive” each time.
As to `O=C(Cc1nnc(-c2cc3ccccc3[nH]2)o1)Nc1cc(C(F)(F)F)ccc1Cl`, the Potency entry in assay [1] and in assay [2] was “inactive” throughout.
Turning to `CCN(CC)CCCCn1c(-c2ccccc2)nc2c(NC3CCCCC3)nc(C)nc21`, the Potency result in assay [1] and in assay [2] was “inactive” throughout.
As for `NC(=O)C1CCN(c2nc(-c3cccc(Br)c3)cs2)CC1`, the Potency entry in assay [1] and in assay [2] was “inactive” in each case.
`O=C1CCCC2=C1C(c1[nH]ncc1Cl)N=C(c1nc3ccccc3o1)N2` (stereo not given): the Potency entry in assay [1] and in assay [2] was “inactive” in each case.
Turning to `Cn1c2cc(Br)sc2c2cnn(Cc3c(F)cccc3F)c(=O)c21`, the Potency result in assay [1] and in assay [2] was “inactive” throughout.
Consider `CC(C)N1CCc2c(sc(NC(=O)C(F)F)c2-c2nc3ccccc3s2)C1`, for which the Potency result in assay [1] and in assay [2] was “inactive” throughout.
Take `CCCCCN1CCC(C(=O)Nc2ccc([S+](=O)([O-])Nc3nccs3)cc2)CC1`: the Potency result in assay [1] and in assay [2] was “inactive” in each case.
Turning to `Cc1ccc(-c2cc(C(=O)Nc3cccc(Cl)c3)c3ccccc3n2)cc1C`, the Potency entry in assay [1] and in assay [2] was “inactive” throughout.
For `O=C(NC1CCCc2c1cnn2-c1ccc(F)cc1F)C1CC1` (stereo not given), the Potency entry in assay [1] and in assay [2] was “inactive” in each case.
Take `O=C1CCc2cc(S(=O)(=O)Nc3ccc4c(c3)CCC4)ccc2N1`: the Potency result in assay [1] and in assay [2] was “inactive” each time.
Consider `c1cncc(CNc2ncnc3ccc(-c4ccco4)cc23)c1`, for which the Potency result in assay [1] and in assay [2] was “inactive” in each case.
For `Cc1ccc(S(=O)(=O)Nc2ccc(C(=O)Nc3ncc(-c4ccccc4)s3)cc2)cc1`, the Potency result in assay [1] and in assay [2] was “inactive” each time.
As to `Cc1nnc(-c2cnn(C)c2N)n1CCCc1ccccc1`, the Potency entry in assay [1] and in assay [2] was “inactive” each time.
`O=C(Nc1nc(-c2ccccc2)cs1)c1ccncc1NS(=O)(=O)c1cccc(Cl)c1`: the Potency entry in assay [1] and in assay [2] was “inactive” throughout.
In the case of `COc1cc(OC)cc(-c2csc(N3CCC(C(N)=O)CC3)n2)c1`, the Potency entry in assay [1] and in assay [2] was “inactive” throughout.
For `O=C(Nc1cccc(C(=O)O)c1)Nc1nnc(-c2ccncc2)s1`, the Potency entry in assay [1] and in assay [2] was “inactive” each time.
`CC(C)CN1CC2=C(C1=O)C(c1ccccc1Cl)N=C(Nc1nc3ccccc3o1)N2` (stereo not given): the Potency result in assay [1] and in assay [2] was “inactive” in each case.
As for `CC(C)N1CCc2c(-c3nc4ccccc4s3)csc2C1`, the Potency result in assay [1] and in assay [2] was “inactive” each time.
Regarding `CN(Cc1cccs1)c1ncnc2ccc(-c3ccc4c(c3)OCO4)cc12`, the Potency result in assay [1] and in assay [2] was “inactive” each time.
For `COc1ccc(NS(=O)(=O)c2ccc(C)cc2)c(C(=O)Nc2nc(-c3ccccc3)cs2)c1`, the Potency entry in assay [1] and in assay [2] was “inactive” each time.
For `O=C(OCC#CCSc1nnc(-c2cccc3ccccc23)o1)c1cnc[nH]1`, the Potency result in assay [1] and in assay [2] was “inactive” each time.
As to `O=S(=O)(Nc1cccc2cccnc12)c1ccc(Br)s1`, the Potency entry in assay [1] and in assay [2] was “inactive” each time.
Regarding `CCCC1CCN(C(=O)CC(c2ccc3c(c2)OCO3)c2c(O)cc(OC)cc2OC)C1` (stereo not given), the Potency result in assay [1] and in assay [2] was “inactive” throughout.
Turning to `COc1ccc(-c2ccc(=O)n(CC(=O)NCCc3ccccc3)n2)cc1OC`, the Potency entry in assay [1] and in assay [2] was “inactive” in each case.
Regarding `O=C1CCCC2=C1C1(CCCC1)N=C(Nc1nc3cc(Cl)ccc3o1)N2`, the Potency entry in assay [1] and in assay [2] was “inactive” in each case.
In the case of `O=C1CN(S(=O)(=O)c2c(F)cccc2F)CCN1S(=O)(=O)c1ccc2c(c1)OCCO2`, the Potency entry in assay [1] and in assay [2] was “inactive” in each case.
`O=C(N[C@H]1CCN(C(=O)c2cc(C(F)(F)F)cc(C(F)(F)F)c2)[C@H](Cc2ccc(Cl)cc2)C1)c1ccnc2ccccc12`: the Potency result in assay [1] and in assay [2] was “inactive” in each case.
`O=S(=O)(c1ccc2c(c1)OCCO2)N1CCN(S(=O)(=O)c2ccccc2Cl)CC1`: the Potency result in assay [1] and in assay [2] was “inactive” in each case.
As for `Cc1ccc(OCCn2c(CCNC(=O)c3cccc(F)c3)nc3ccccc32)cc1`, the Potency entry in assay [1] and in assay [2] was “inactive” throughout.
`O=C(O)C[C@H]1CCC(=O)[C@@H]1C/C=C\CCO`: the Potency result in assay [1] and in assay [2] was “inactive” throughout.
`O=C(/C=C/c1ccccc1)Nc1cccc(S(=O)(=O)Nc2ccccc2F)c1`: the Potency entry in assay [1] and in assay [2] was “inactive” in each case.
`O=C1Nc2ccccc2/C1=C\c1cc(Br)c(O)c(Br)c1`: the Potency entry in assay [1] and in assay [2] was “inactive” each time.
In the case of `C=C1[C@@H](C)[C@H]2[C@H](Cc3c[nH]c4ccccc34)NC(=O)[C@]23C(=O)/C=C/C(=O)[C@H](O)/C(C)=C\[C@@H](C)C/C=C/[C@H]3[C@@H]1O`, the Potency in assay [1] was 11.2 µM (active). In addition, the Potency result in assay [2] was “inactive”.
The like results for `CC1=C(C(=O)Nc2ccon2)C(c2ccccc2Br)N=C(Nc2nc3ccccc3o2)N1` (stereo not given) were, in that order, “inactive” and “inactive”.
For `CC(=O)Nc1sc2c(c1-c1cccc3ccccc13)CCNC2` the same measures were “inactive” and “inactive”.
The like results for `CCN(CC)CCCCn1c(-c2ccccc2)nc2c(NCc3ccccc3)nc(C)nc21` were, in that order, “inactive” and “inactive”.
In the case of `COc1cccc(-c2csc(N3CCC(C(N)=O)CC3)n2)c1`, the Potency entry in assay [1] and in assay [2] was “inactive” in each case.
Consider `COc1ccc(C2Nc3ccccc3C(=O)N2CCCN(C)C)cc1COc1c(C)cc(NC(C)=O)cc1C` (stereo not given), for which the Potency entry in assay [1] and in assay [2] was “inactive” each time.
In the case of `Cn1ccc2cc(S(=O)(=O)N3CCN(S(=O)(=O)c4c(F)cccc4F)CC3)ccc21`, the Potency result in assay [1] and in assay [2] was “inactive” in each case.
For `COc1cccc(C2=Nn3c(nnc3-c3ccc(OC)c(OC)c3)SC2)c1`, the Potency entry in assay [1] and in assay [2] was “inactive” each time.
Turning to `COc1ccc(CNC(=O)c2nc(S(=O)(=O)Cc3ccccc3)ncc2Cl)cc1`, the Potency entry in assay [1] and in assay [2] was “inactive” in each case.
For `CCN(CC)CCn1c(-c2ccccc2)nc2c(NC3CCCCC3)nc(C)nc21`, the Potency result in assay [1] and in assay [2] was “inactive” in each case.
Regarding `N#Cc1cccc(NC(=O)Nc2nnc(-c3ccncc3)s2)c1`, the Potency result in assay [1] and in assay [2] was “inactive” throughout.
Regarding `COc1ccccc1-c1ncc(C)c(NCc2ccc(-c3cccnc3)cc2)n1`, the Potency result in assay [1] and in assay [2] was “inactive” throughout.
`COc1ccc(NC(=O)CSc2nnc(-c3cccc(S(=O)(=O)N4CCCC4)c3)n2-c2ccccc2)cc1`: the Potency result in assay [1] and in assay [2] was “inactive” throughout.
For `COc1cc(F)c(S(=O)(=O)N2CCCN(S(=O)(=O)c3ccc4c(c3)OCCO4)CC2)c(F)c1`, the Potency result in assay [1] and in assay [2] was “inactive” each time.
With `COc1ccc(C(=O)Nc2ccc(-c3nc4ccccc4[nH]3)cc2)cc1C(F)(F)F`, the Potency entry in assay [1] and in assay [2] was “inactive” throughout.
Regarding `CCCn1c(C)nc2c(NCCCCN3CCCC3)nc(C)nc21`, the Potency entry in assay [1] and in assay [2] was “inactive” each time.
Turning to `COc1cccc(CNc2ncnc3ccc(-c4c(C)noc4C)cc23)c1`, the Potency entry in assay [1] and in assay [2] was “inactive” throughout.
For `N#Cc1cc(NC(=O)Nc2nnc(-c3ccncc3)s2)ccc1-c1ccc[nH]1`, the Potency entry in assay [1] and in assay [2] was “inactive” in each case.
Regarding `Cc1ccc(S(=O)(=O)n2cc(C(=O)Nc3nc(-c4ccccc4)cs3)c3ccccc32)cc1`, the Potency entry in assay [1] and in assay [2] was “inactive” in each case.
For the compound `C=C[C@H]1C(O[C@@H]2O[C@H](CO)[C@@H](O)[C@H](O)[C@H]2O)OC=C2C(=O)N3CCc4c([nH]c5ccccc45)[C@H]3C[C@H]21` (stereo not given in full), the Potency entry in assay [1] and in assay [2] was “inactive” each time.
Consider `Cc1cccc(C2N=C(Nc3nc4ccccc4o3)NC3=C2C(=O)CCC3)c1` (stereo not given), for which the Potency result in assay [1] and in assay [2] was “inactive” in each case.
Turning to `Oc1c(C(Nc2ccccn2)c2ccccc2)cc(Cl)c2cccnc12` (stereo not given), the Potency result in assay [1] and in assay [2] was “inactive” in each case.
Turning to `CCN(CC)CCCCn1c(-c2ccccc2)nc2c(NCCOC)nc(C)nc21`, the Potency result in assay [1] and in assay [2] was “inactive” in each case.
In the case of `Cn1nnnc1Sc1ncnc2scc(-c3cccc(C#N)c3)c12`, the Potency result in assay [1] and in assay [2] was “inactive” each time.
On to `O=C(CNC(=O)c1ccncc1)OC(C(=O)Nc1cc(C(F)(F)F)ccc1Cl)c1ccccc1` (stereo not given), for which the Potency entry in assay [1] and in assay [2] was “inactive” throughout.
